Only a selection was taken, and hits are over-represented in it overall.
VHR inh color: VHR1 phosphatase inhibitors, primary screen, biochemical, colorimetric, HTS. Dual specificity protein phosphatase 3 (Homo sapiens), P51452. recombinant VHR phosphatase, colorimetric substrate read-out. inhibition, % at 20 µM. hit rate 0.7% among 50,000; in the data active = inhibition above about 60%
Target sequence (P51452 whole entry, looked up): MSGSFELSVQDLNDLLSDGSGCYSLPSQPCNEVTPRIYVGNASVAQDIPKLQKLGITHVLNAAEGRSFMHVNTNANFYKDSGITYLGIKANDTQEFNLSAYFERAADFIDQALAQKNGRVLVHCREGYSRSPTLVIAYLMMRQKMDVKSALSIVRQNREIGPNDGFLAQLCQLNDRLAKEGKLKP
Hits are given with their value; – = inactive.

SMILES	VHR inh color
NC(=O)c1c(NC(=S)NC(=O)c2ccccc2Cl)sc2c1CCC2	–
O=C1C2C(C(=O)N1c1cccc(Cl)c1)N1CCCN1C2c1ccccc1 (stereo not drawn)	–
CCOc1ccc(N(CC(=O)Nc2ccccc2C)S(C)(=O)=O)cc1	–
CCOC(=O)C1=NNC(C(=O)c2ccc(OC)cc2)C1c1ccccc1Cl (stereo not drawn)	105
O=C(Nc1ccccc1)C1C2/C=C\CCCCC21 (stereo not drawn)	100
CC1(C(=O)NCc2cccs2)CC1(Br)Br (stereo not drawn)	–
CN1C(=O)/C(=C\c2ccc([N+](=O)[O-])o2)SC1=S	–
COc1cc(C=Nc2ccc(Nc3ccccc3)cc2)ccc1OCc1ccccc1	–
O=C1C=C(NCCc2c[nH]c3ccccc23)CC(c2ccccc2)C1 (stereo not drawn)	–
CCC(=O)N1c2ccccc2NC2=C(C(=O)CC(c3ccccc3)C2)C1c1ccc([N+](=O)[O-])cc1 (stereo not drawn)	–
C=CCc1ccccc1OCC(=O)N/N=C/c1cccc(I)c1	–
O=C(Nc1ccccc1)Nc1nnc(C(c2ccccc2)c2ccccc2)s1	–
N#CC(C#N)=Cc1ccc(-c2ccc3c(c2)COC3=O)o1	–
O=C(Nc1ccc(Cl)cc1)C1C2C3CCC(C3)C12 (stereo not drawn)	118.0
COc1ccc(NC(=O)c2c(N)sc(-c3ccccc3)c2C)cc1	–
O=C(NC(Cc1ccccc1)C(=O)Nc1ccccc1)OCc1ccccc1 (stereo not drawn)	–
COc1ccc(NC(=O)C2C3CCC4C(CCC32)C4(Cl)Cl)cc1 (stereo not drawn)	–
O=C1c2ccccc2/C(=N/N=C/C=C/c2ccco2)C1C(=O)C(c1ccccc1)c1ccccc1 (stereo not drawn)	88
Cc1ccc(N(CC(=O)NCCc2ccccc2)S(C)(=O)=O)cc1Cl	–
CCOc1ccc(C(=S)N2CCOCC2)cc1	–
O=C(Nc1ccc([N+](=O)[O-])cn1)c1ccc(F)cc1	–
CC1=C(C(=O)OCc2ccccc2)C(c2ccccc2OC(C)C)CC(=O)N1 (stereo not drawn)	–
CC1=C(C(=O)OCCc2ccccc2)C(c2ccccc2OC(C)C)CC(=O)N1 (stereo not drawn)	–
COc1ccc(-c2nc3sc(C)c(C)c3c(=O)[nH]2)cc1C	–
O=C(/C=C/c1ccc(-c2ccccc2[N+](=O)[O-])o1)Nc1ccc(-c2nc3ccccc3o2)cc1	106
SMILES	VHR inh color
CCc1ccc(N2C(=O)NC(=O)/C(=C/C=C/c3ccco3)C2=O)cc1	–
Cc1cccc(OCC(=O)Nc2ccc(Cl)cc2)c1C	–
COc1cc(OC)cc(C(=O)Nc2sc3c(c2C(N)=O)CCC(C)C3)c1 (stereo not drawn)	–
O=[N+]([O-])c1ccc(CSc2nnc(-c3cccc(F)c3)n2-c2ccccc2)cc1	–
CC(=O)N1c2ccc3ccccc3c2C2C=CCC2C1c1ccc(Br)cc1 (stereo not drawn)	–
O=C(CCC(=O)OCC(F)(F)C(F)F)Nc1nc2ccccc2s1	–
Cc1ccc(N2NC(=O)/C(=C/c3ccc(N4CCOCC4)cc3)C2=O)cc1	–
O=C(O)c1cccc(-c2ccc(/C=N/Nc3ccc([N+](=O)[O-])cn3)o2)c1	90.4
Cc1ccc(Cc2cnc(NC(=O)c3cccc([N+](=O)[O-])c3)s2)cc1	–
O=C(O)c1cccc(NC(=O)c2cccc(F)c2)c1	–
Cc1ccc(S(=O)(=O)N/N=C/C=C/c2ccc(N(C)C)cc2)cc1[N+](=O)[O-]	–
CCOC(=O)c1c(-c2cc(C)ccc2C)csc1N	–
COc1cccc(-c2cc(C(=O)Nc3ncccn3)c3ccccc3n2)c1	–
O=C(O)c1cccc2c1NC(c1cccc(Cl)c1Cl)C1CC=CC21 (stereo not drawn)	–
COc1ccc(C(=O)c2ccc(OC)c(N)c2)cc1N	–
O=C(Nc1ccc(F)cc1)Nc1cccc2cccnc12	–
Cc1ccc(C)n1-c1cc(C(=O)O)ccc1Cl	83.0
COC(=O)c1ccc(/C=C2\SC(=Nc3ccc(F)cc3)NC2=O)cc1	–
O=[N+]([O-])c1cccc(C2Nc3ccc(Cl)cc3C3C=CCC32)c1 (stereo not drawn)	–
CCc1c(C)c2ccc(OCC(C)=O)c(C)c2oc1=O	–
Cc1cc(/C=C2\C(=O)NC(=S)N(c3cccc(Br)c3)C2=O)c(C)n1C	–
COc1cc(C2Nc3ccccc3NC3=C2C(=O)CC(c2ccc(Cl)cc2)C3)cc(Br)c1O (stereo not drawn)	–
O=C1NC(=S)N(c2ccccc2F)C(=O)C1=Cc1ccco1	87
Cc1ccccc1CC1S/C(=N/N=C/c2ccccc2F)NC1=O (stereo not drawn)	–
CCN(CC)CCN1C(=O)C(O)=C(C(=O)/C=C/c2ccccc2)C1c1ccc(O)c(OC)c1 (stereo not drawn)	–
SMILES	VHR inh color
CCOc1cccc(/C=C2/SC(=S)NC2=O)c1O	–
CCOc1ccc(C=NNC(=O)CNS(=O)(=O)N2CCOCC2)cc1	–
Cc1cc(C(=O)O)ccc1-n1c(C)ccc1C	–
O=C(O)C(Cc1ccccc1)NC(=S)Nc1ccccc1 (stereo not drawn)	98.9
CC1=C(C(=O)OCc2ccccc2)C(c2ccccc2[N+](=O)[O-])CC(=O)N1 (stereo not drawn)	97
COc1ccc(C2CC(=O)C3=C(C2)Nc2ccccc2NC3c2ccc(F)c(Br)c2)cc1 (stereo not drawn)	115.9
CC(C)=C1C(=O)NN(c2cccc(Br)c2)C1=O	81
COc1ccc(/C(N)=N/OC(=O)c2ccc(F)cc2)cc1	–
COc1ccc(NC(=O)COc2ccc(Br)cc2)cc1	–
O=C(O)C1Nc2ccc3ccccc3c2C2C=CCC12 (stereo not drawn)	91.9
Cc1c(Cl)ccc2c1NC(C(=O)O)C1CC=CC21 (stereo not drawn)	84.2
O=C1CC(c2ccccc2)CC2=C1C(c1ccc(F)c(F)c1)Nc1ccccc1N2 (stereo not drawn)	104.3
O=C1NC(=S)N(c2ccccc2F)C(=O)/C1=C/c1ccc(Sc2ccccc2)o1	–
O=C(CN1C(=O)S/C(=C/c2ccccc2F)C1=O)Nc1ccccc1C(=O)O	–
Cc1ccc(/C(O)=C/c2nc3ccc(C)cc3oc2=O)cc1	–
CCCCN(CCCC)S(=O)(=O)c1ccc(I)cc1	–
COc1ccccc1C/C(N)=N/OC(=O)c1ccc(I)cc1	–
COc1ccc(C2CC(=O)C3=C(C2)Nc2ccccc2NC3c2ccc(SC)cc2)cc1OC (stereo not drawn)	–
CC(C)(C)c1ccc(S(=O)(=O)N/N=C/c2ccc3c(c2)OCO3)cc1	111
O=C(c1ccc(F)cc1)N1CCN(CCCc2ccccc2)CC1	–
CCOC(=O)C1=C(C)N=c2s/c(=C\c3cccc(O)c3)c(=O)n2C1c1cc(Br)c(OC)cc1OC (stereo not drawn)	–
O=C(COc1ccc2ccccc2c1)N1CCN(Cc2ccc3c(c2)OCO3)CC1	–
CCOC(=O)c1c(N)sc(C)c1-c1ccc(OCC)cc1	–
O=[N+]([O-])c1ccccc1OCCOc1ncnc2ccccc12	–
COc1ccc(C2C3C(=O)N(c4ccc(Br)cc4)C(=O)C3N3CCCN23)cc1 (stereo not drawn)	–
SMILES	VHR inh color
Cc1nc2cc(-c3cccc(Cl)c3)nn2c(C)c1Cl	–
COc1cc(C(N)=O)cc(OC)c1OC	–
Cc1cccc(NC(=O)C2CC2(c2ccccc2)c2ccccc2)c1C (stereo not drawn)	–
CC(=O)c1ccc(N2C(=O)CC(SC(=NCCc3ccccc3)Nc3ccc(F)cc3)C2=O)cc1 (stereo not drawn)	–
Cc1cc(C)n(-c2cc(N(CCO)CCO)ncn2)n1	–
COc1cccc(-c2cc(C(=O)Nc3nc4ccccc4s3)c3ccccc3n2)c1	68
COc1ccccc1C/C(N)=N/OC(=O)c1ccccc1Br	–

From PubChem BioAssay
